Results from ChEMBL document CHEMBL2218924, “A broad activity screen in support of a chemogenomic map for kinase signalling research and drug discovery” (Biochem J, 2013).

Legend:
[1] = biological target: T1, Casein kinase II (Homo sapiens) (UniProt P67870+P68400+P19784); conditions: at 1 µM
[2] = biological target: T1, Casein kinase II (Homo sapiens); conditions: at 10 µM
[3] = biological target: Casein kinase II subunit alpha' (Homo sapiens) (UniProt P19784); conditions: at 1 µM
[4] = biological target: Casein kinase II subunit alpha' (Homo sapiens) (UniProt P19784); conditions: at 10 µM
[5] = biological target: Dual specificity protein kinase CLK3 (Homo sapiens) (UniProt P49761); conditions: at 1 µM
[6] = biological target: Dual specificity protein kinase CLK3 (Homo sapiens) (UniProt P49761); conditions: at 10 µM
[7] = biological target: Tyrosine-protein kinase CSK (Homo sapiens) (UniProt P41240); conditions: at 1 µM
[8] = biological target: Tyrosine-protein kinase CSK (Homo sapiens) (UniProt P41240); conditions: at 10 µM
[9] = biological target: Dual specificity protein kinase CLK2 (Homo sapiens) (UniProt P49760); conditions: at 1 µM
[10] = biological target: Dual specificity protein kinase CLK2 (Homo sapiens) (UniProt P49760); conditions: at 10 µM

Dual specificity protein kinase CLK2 (Homo sapiens), sequence (P49760 whole entry, looked up): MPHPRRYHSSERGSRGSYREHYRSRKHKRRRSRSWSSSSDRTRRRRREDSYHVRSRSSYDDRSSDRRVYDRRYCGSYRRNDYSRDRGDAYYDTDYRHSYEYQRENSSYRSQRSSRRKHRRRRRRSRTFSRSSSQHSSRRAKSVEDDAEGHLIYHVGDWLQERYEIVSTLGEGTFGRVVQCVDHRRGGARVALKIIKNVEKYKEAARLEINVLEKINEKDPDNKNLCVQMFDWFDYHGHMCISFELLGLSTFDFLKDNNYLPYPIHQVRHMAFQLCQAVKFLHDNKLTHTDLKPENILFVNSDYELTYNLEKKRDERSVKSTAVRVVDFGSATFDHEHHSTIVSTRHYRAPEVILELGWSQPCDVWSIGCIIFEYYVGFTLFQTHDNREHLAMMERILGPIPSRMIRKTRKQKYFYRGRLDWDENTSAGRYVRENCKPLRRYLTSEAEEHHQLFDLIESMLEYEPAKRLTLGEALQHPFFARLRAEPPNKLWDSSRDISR
T1 sequence (P19784 whole entry, looked up): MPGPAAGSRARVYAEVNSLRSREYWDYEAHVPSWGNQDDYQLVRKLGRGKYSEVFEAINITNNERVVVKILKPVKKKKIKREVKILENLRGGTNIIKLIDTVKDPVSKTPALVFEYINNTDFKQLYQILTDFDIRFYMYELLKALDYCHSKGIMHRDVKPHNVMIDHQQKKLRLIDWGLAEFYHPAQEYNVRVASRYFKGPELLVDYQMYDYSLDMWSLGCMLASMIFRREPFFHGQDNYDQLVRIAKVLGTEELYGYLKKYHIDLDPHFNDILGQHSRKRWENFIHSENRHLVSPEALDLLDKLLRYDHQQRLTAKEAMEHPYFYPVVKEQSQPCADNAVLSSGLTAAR
T1 sequence (P67870 whole entry, looked up): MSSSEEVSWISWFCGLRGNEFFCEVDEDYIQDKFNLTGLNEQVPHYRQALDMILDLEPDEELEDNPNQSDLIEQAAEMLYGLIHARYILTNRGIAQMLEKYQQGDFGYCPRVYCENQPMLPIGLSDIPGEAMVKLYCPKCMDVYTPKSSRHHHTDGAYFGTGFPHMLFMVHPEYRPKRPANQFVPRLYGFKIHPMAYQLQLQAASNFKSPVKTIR
T1 sequence (P68400 whole entry, looked up): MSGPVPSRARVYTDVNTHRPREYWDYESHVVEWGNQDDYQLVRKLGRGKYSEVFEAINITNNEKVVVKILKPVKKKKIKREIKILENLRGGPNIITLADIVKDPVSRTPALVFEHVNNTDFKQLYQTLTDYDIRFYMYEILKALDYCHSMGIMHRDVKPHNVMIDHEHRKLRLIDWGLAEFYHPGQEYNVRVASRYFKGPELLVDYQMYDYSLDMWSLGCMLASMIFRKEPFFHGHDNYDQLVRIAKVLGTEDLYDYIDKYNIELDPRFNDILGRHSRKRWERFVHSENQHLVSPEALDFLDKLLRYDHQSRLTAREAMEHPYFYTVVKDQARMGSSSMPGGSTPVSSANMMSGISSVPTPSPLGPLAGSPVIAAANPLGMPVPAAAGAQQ
Casein kinase II subunit alpha' (Homo sapiens), sequence (P19784 whole entry, looked up): as the sequence (P19784 whole entry, looked up) above
Dual specificity protein kinase CLK3 (Homo sapiens), sequence (P49761 whole entry, looked up): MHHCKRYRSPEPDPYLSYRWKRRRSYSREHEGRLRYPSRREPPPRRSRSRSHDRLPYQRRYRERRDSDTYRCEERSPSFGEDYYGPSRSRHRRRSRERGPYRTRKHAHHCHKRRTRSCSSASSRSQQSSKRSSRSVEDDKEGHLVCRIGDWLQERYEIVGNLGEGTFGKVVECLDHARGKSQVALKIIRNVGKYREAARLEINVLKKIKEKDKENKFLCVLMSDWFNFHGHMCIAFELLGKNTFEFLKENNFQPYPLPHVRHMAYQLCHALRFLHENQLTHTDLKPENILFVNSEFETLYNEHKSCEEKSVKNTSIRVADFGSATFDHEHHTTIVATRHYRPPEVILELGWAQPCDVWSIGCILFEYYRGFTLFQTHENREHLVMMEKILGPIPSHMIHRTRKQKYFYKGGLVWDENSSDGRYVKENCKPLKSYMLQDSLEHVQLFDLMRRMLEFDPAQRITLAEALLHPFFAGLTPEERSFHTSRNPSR
Tyrosine-protein kinase CSK (Homo sapiens), sequence (P41240 2-450 limits assumed): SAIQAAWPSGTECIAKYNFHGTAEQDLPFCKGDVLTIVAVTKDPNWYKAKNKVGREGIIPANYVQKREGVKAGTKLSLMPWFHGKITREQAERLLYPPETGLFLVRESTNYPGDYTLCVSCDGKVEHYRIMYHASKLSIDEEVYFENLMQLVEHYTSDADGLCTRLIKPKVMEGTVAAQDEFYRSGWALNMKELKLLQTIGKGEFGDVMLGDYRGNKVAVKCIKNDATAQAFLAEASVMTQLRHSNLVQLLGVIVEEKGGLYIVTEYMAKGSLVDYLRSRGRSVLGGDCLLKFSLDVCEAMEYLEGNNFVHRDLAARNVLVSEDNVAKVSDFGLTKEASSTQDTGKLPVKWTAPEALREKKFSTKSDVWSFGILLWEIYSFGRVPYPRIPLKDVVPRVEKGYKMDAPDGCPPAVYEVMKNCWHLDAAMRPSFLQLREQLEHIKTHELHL

Row | SMILES | residual activity [1] [%] | residual activity [2] [%] | residual activity [3] [%] | residual activity [4] [%] | residual activity [5] [%] | residual activity [6] [%] | residual activity [7] [%] | residual activity [8] [%] | residual activity [9] [%] | residual activity [10] [%]
1 | O=C(CCCc1ccc(-c2ccccc2F)cc1)Nc1ccc(O)cc1 | 92 | 97 | 106 | 102 | 92 | 89 | 104 | 107 | – | –
2 | Nc1nc(Nc2ccc(S(N)(=O)=O)cc2)nn1C(=O)c1c(F)cccc1F | 111 | 97 | 104 | 99 | 20 | 0 | 99 | 100 | 40 | 9
3 | N#C/C(=C1/Nc2ccccc2S1)c1ccnc(NCCc2cccnc2)n1 | 58 | 15 | 41 | 15 | 39 | 6 | – | – | 29 | 13
4 | CCCC(=O)Oc1ccc2[nH]c(C(=O)c3cc4ccccc4[nH]3)cc2c1 | 86 | 106 | 132 | 98 | 81 | – | 101 | 100 | 122 | 101
5 | Fc1ccc(-c2nc3n(c2-c2ccncc2)CCS3)cc1 | 99 | 98 | – | – | 97 | 86 | – | – | – | –
6 | CC(C)c1nn(-c2c(Cl)cccc2Cl)c2nc(Cc3ccc(OCCO)cc3)[nH]c(=O)c12 | 100 | 96 | 108 | 94 | 77 | 59 | 123 | 106 | 38 | 48
7 | Nc1ncnc2c1c(-c1ccc(Oc3ccccc3)cc1)cn2C1CCCC1 | 79 | 105 | 118 | 86 | 82 | 6 | 0 | -1 | 112 | 88
8 | O=c1cc(N2CCNCC2)oc2c(-c3ccccc3)cccc12 | 79 | 52 | – | 90 | 81 | 100 | – | – | 90 | 93
9 | N#Cc1c(NC(=O)c2cccc3ccccc23)sc2c1CCCC2 | 97 | 99 | – | – | 77 | 87 | – | 99 | – | 99
10 | NC(=O)Nc1sc(-c2ccc(F)cc2)cc1C(N)=O | 68 | 34 | 78 | 18 | – | – | 92 | 56 | 105 | 46
11 | Oc1cccc(-c2nc(N3CCOCC3)c3oc4ncccc4c3n2)c1 | 89 | 124 | 140 | 79 | 79 | 30 | – | – | 118 | 89
12 | CCCCc1c(-c2ccc(O)cc2)[nH]c2nccnc12 | 99 | 92 | – | 87 | 83 | 52 | – | – | 64 | 47
13 | COc1cc2nccc(Oc3ccc(NC(=S)NC(=O)c4ccccc4C)cc3)c2cc1OC | 83 | 100 | – | 91 | 66 | 46 | 96 | 69 | – | –
14 | CC(C)(C)c1nc2c3ccc(F)cc3c3c(=O)[nH]ccc3c2[nH]1 | 56 | 63 | 100 | 34 | 68 | 13 | – | – | 34 | 50
15 | COc1ccc(Cl)cc1NC(=O)Nc1cc(C)nc2ccccc12 | 94 | – | – | – | – | – | – | – | – | –
16 | O=C(c1ccccc1)c1ccc(N2CCOCC2)cc1O | 88 | 113 | 122 | – | 89 | – | – | 84 | – | –
17 | O=C1Nc2ccc(Cl)cc2/C1=C/c1cc(Cl)c(O)c(Cl)c1 | 41 | 4 | 92 | 32 | 70 | 29 | 96 | – | 84 | 45
18 | O=C(O)/C=C/c1cc(Br)c(Br)c(Br)c1Br | 12 | -8 | 33 | 5 | 79 | 52 | – | – | 102 | 49
19 | CN(C)S(=O)(=O)c1ccc2c(c1)/C(=C/c1cc3c([nH]1)CCCC3)C(=O)N2 | 95 | 100 | – | 94 | 39 | 28 | – | – | 69 | 71
20 | CSc1nc(-c2ccc(F)cc2)c(-c2ccnc(NC(C)c3ccccc3)c2)[nH]1 (stereo not given) | 99 | 99 | – | – | 84 | 86 | 102 | 84 | – | 89
21 | CCOC(=O)c1c(C)[nH]c(/C=C2\C(=O)Nc3ccccc32)c1C | 77 | 118 | 131 | 89 | 82 | 73 | – | – | 95 | 95
22 | O=c1cc(N2CCOCC2)oc2c(-c3ccccc3)cccc12 | 54 | 12 | – | 42 | – | – | – | – | – | –
23 | O=C1C(Cl)=C(N2C(=O)CCC2=O)C(=O)c2ccccc21 | 99 | 100 | 100 | 98 | 89 | 79 | – | – | 102 | 80
24 | COc1cc2c(cc1OC)-c1n[nH]c(Nc3cccc(F)c3)c1C2 | 82 | 106 | – | – | 59 | 48 | 80 | 29 | 108 | 68
25 | Nc1n[nH]c2nc3ccccc3nc12 | 85 | 62 | – | – | 88 | 71 | – | – | 84 | 52
